Assay [1] in a line: qHTS Assay for Identifying Gametocytocidal Compounds (AID 743244; active = well fitted curve in the direction sought with a large enough effect; an effect the other way counts as inactive or inconclusive; also: potency is read from the fitted curve at half-maximal effect;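 as to max response: % is scaled to controls: 0 for no effect and ±100 for the full control effect; actives lower the fluorescent signal which means gametocytes are killed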). The note with it: P. falciparum 3D7 stage III-V gametocytes, alamarBlue, 72 h; max response: stronger effect = lower value. The essentials: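 Compounds are pinned into medium, gametocytes (stage III–V, 3D7, 20,000 cells/well) added, and plates held 72 h at 37 °C in 5% CO2. AlamarBlue follows for 24 h before fluorescence reading.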

A short description of assay [2]: qHTS profiling for inhibitors of Plasmodium falciparum (3D7) proliferation (AID 743322).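 Also: infected erythrocytes exposed to compound for 72 h before lysis; 100% = DMSO vehicle wells and 0% = 0.29 µM artemisinin.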 The note with it: P. falciparum 3D7 proliferation; at 28.7 µM (top of the series) unless noted. The essentials:
(§1)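 Erythrocytes infected with P. falciparum (0.3% parasitemia, 2.5% hematocrit) incubated with compounds 72 h at 37 C, 5% CO2. Lysis with saponin/Triton buffer containing SYBR Green I, overnight at room temperature in the dark; DNA fluorescence (485/535 nm) normalised to 0.29 uM artemisinin and DMSO.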

The nature of assay [3]: qHTS profiling for inhibitors of Plasmodium falciparum (DD2) proliferation (AID 743323). The note with it: lower = more inhibition; at 28.7 µM (top of the series) unless noted. In short, it runs like this:
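Parasite proliferation measured via DNA-dye fluorescence, as uninfected erythrocytes lack DNA. Cultures at 0.3% parasitemia and 2.5% hematocrit incubated 72 h with compound; signal scaled between vehicle and 0.29 uM artemisinin wells.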

Assay [4] can be described thus: qHTS profiling for inhibitors of Plasmodium falciparum (HB3) proliferation (AID 743324; active = well fitted curve in the direction sought with a large enough effect; an effect the other way counts as inactive or inconclusive;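 also: 100% = DMSO vehicle wells and 0% = artemisinin-treated control wells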). The note with it: Plasmodium falciparum HB3 blood-stage proliferation; at 28.7 µM (top of the series) unless noted. The essentials:
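P. falciparum HB3 grown in erythrocytes (0.3% parasitemia, 2.5% hematocrit final) with compound for 72 h at 37 C, 5% CO2. Parasite DNA detected by SYBR Green after saponin/triton lysis overnight; normalized to 0.29 uM artemisinin and DMSO.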

The nature of assay [5]: qHTS profiling of the MIPE4 collection as inhibitors of Plasmodium falciparum (3D7) proliferation (AID 743344).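 Also: scaled between DMSO vehicle wells and 0.29 µM artemisinin as full inhibition.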 The note with it: P. falciparum 3D7 in erythrocytes, SYBR Green DNA fluorescence, 72 h; at 28.5 µM (top of the series) unless noted. In short, it runs like this:
as §1

A short description of assay [6]: qHTS profiling of the MIPE4 collection as inhibitors of Plasmodium falciparum (DD2) proliferation (AID 743345). The settings on record: P. falciparum Dd2 in erythrocytes, SYBR Green DNA, 72 h; at 28.5 µM (top of the series) unless noted. In short, it runs like this:
as §1

The nature of assay [7]: qHTS profiling of the MIPE4 collection as inhibitors of Plasmodium falciparum (DD2) proliferation (Rep 2) (AID 743346). The note with it: P. falciparum Dd2 in erythrocytes, SYBR Green DNA, 72 h; at 28.5 µM (top of the series) unless noted. In short, it runs like this: as §1
Assay [8] is described as follows: qHTS profiling of the MIPE4 collection as inhibitors of Plasmodium falciparum (HB3) proliferation (AID 743347).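 Also: plate controls were DMSO vehicle wells for no effect and artemisinin wells for full effect.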 The note with it: P. falciparum HB3 in erythrocytes, SYBR Green DNA, 72 h; at 28.5 µM (top of the series) unless noted. In short, it runs like this: as §1

“And” between values parts separate entries of the source, which are not always exact repeats. Equal values may be shown once. Inconclusive results are not listed. The source made the active and inactive calls. Unless noted, no rule for the calls is given here.

As for `CCc1ccc(CCOc2ccc(CC3SC(=O)NC3=O)cc2)nc1` (configuration not stated), the max response in assay [1] is 40% (inactive) and -8.95% (inactive). In addition, the remaining parasite growth % (stronger effect = lower value) in assay [2] turned out to be 92%. Further, in assay [3], the activity, percent of control amounted to 103%. The remaining proliferation (% of control), lower = more inhibition in assay [4] stood at 66.4%. Also, the parasite growth, % of DMSO control in assay [5] came to 89.3%. In assay [6], this molecule yielded a parasite growth remaining, % of DMSO control (lower = more inhibition) of 90.1%. Further, in assay [7], the parasite growth, % of control (lower = inhibition) is 79.4%. The molecule further returned a growth, % of control in assay [8] of 63.3%.
On to `Cn1c(=O)c(F)c(Nc2ccc(I)cc2F)c2c(=O)n(C[C@@H](O)CO)cnc21`, for which the max response in assay [1] was -1.37% (inactive). In addition, the remaining parasite growth % (stronger effect = lower value) in assay [2] stood at 83.3%. Also, the activity, percent of control in assay [3] was 71.7%. Moreover, in assay [4], the remaining proliferation (% of control), lower = more inhibition is 68.4%. In assay [5], this molecule returned a parasite growth, % of DMSO control of 12.8%. This molecule yielded a parasite growth remaining, % of DMSO control (lower = more inhibition) in assay [6] of 86.9%. The parasite growth, % of control (lower = inhibition) in assay [7] was 24.5%. For the same molecule, the growth, % of control in assay [8] was 7.31%.
Turning to `Cc1ccc(-n2nc(C(C)(C)C)cc2NC(=O)Nc2ccc(OCCN3CCOCC3)c3ccccc23)cc1`, the Potency in assay [1] is 12.6 µM (active). The remaining parasite growth % (stronger effect = lower value) in assay [2] worked out at 24.3%. In addition, the activity, percent of control in assay [3] stood at 14.4%. The remaining proliferation (% of control), lower = more inhibition in assay [4] was determined as 5.8%. The same molecule displayed a parasite growth, % of DMSO control in assay [5] of 29.4%. This molecule also came in with a parasite growth remaining, % of DMSO control (lower = more inhibition) in assay [6] of 84.5%. Moreover, the parasite growth, % of control (lower = inhibition) in assay [7] was determined as 31.6%. The growth, % of control in assay [8] amounted to 72.4%.
For `CS(=O)(=O)c1ccc(C(=O)Nc2ccc(Cl)c(-c3ccccn3)c2)c(Cl)c1`, the max response in assay [1] was 15% (inactive). Also, in assay [2], the remaining parasite growth % (stronger effect = lower value) was 105%. Moreover, the activity, percent of control in assay [3] is 101%. The remaining proliferation (% of control), lower = more inhibition in assay [4] amounted to 103%. Also, the parasite growth, % of DMSO control in assay [5] turned out to be 66.9%. In assay [6], the parasite growth remaining, % of DMSO control (lower = more inhibition) worked out at 93.4%. Moreover, the parasite growth, % of control (lower = inhibition) in assay [7] worked out at 97%. The same molecule registered a growth, % of control in assay [8] of 92.4%.
With `CCCc1nn(C)c2c(=O)[nH]c(-c3cc(S(=O)(=O)N4CCN(C)CC4)ccc3OCC)nc12`, in assay [1], the max response was 18.4% (inactive). In addition, the remaining parasite growth % (stronger effect = lower value) in assay [2] stood at 98.3%. Besides, the activity, percent of control in assay [3] amounted to 102%. Besides, the remaining proliferation (% of control), lower = more inhibition in assay [4] was determined as 61.6%. Further, the parasite growth, % of DMSO control in assay [5] came out at 21.3%. The parasite growth remaining, % of DMSO control (lower = more inhibition) in assay [6] worked out at 17.2%. The parasite growth, % of control (lower = inhibition) in assay [7] is 51.4%. The molecule further gave a growth, % of control in assay [8] of 24.6%.
As to `N#CC[C@H](C1CCCC1)n1cc(-c2ncnc3[nH]ccc23)cn1`, in assay [1], the max response is 2.34% (inactive). Also, the remaining parasite growth % (stronger effect = lower value) in assay [2] came out at 57.9%. For the same molecule, the activity, percent of control in assay [3] was 48.8%. In assay [4], the remaining proliferation (% of control), lower = more inhibition was determined as 18.5%. In assay [5], this molecule came in with a parasite growth, % of DMSO control of 21.5%. This molecule returned a parasite growth remaining, % of DMSO control (lower = more inhibition) in assay [6] of 64.4%. Moreover, the parasite growth, % of control (lower = inhibition) in assay [7] came out at 55.7%. This molecule registered a growth, % of control in assay [8] of 40.5%.
With `COc1nc(-c2ccc3c(c2)OCO3)n(-c2ccc(NC(=O)CSc3ccccc3)cc2)n1`, in assay [1], the max response was 6.75% (inactive). Further, the remaining parasite growth % (stronger effect = lower value) in assay [2] stood at 96.2%. For the same molecule, in assay [3], the activity, percent of control was 95.9%. Further, the remaining proliferation (% of control), lower = more inhibition in assay [4] was found to be 94.2%. Also, the parasite growth, % of DMSO control in assay [5] amounted to 51.6%. The molecule further returned a parasite growth remaining, % of DMSO control (lower = more inhibition) in assay [6] of 86.8%. For the same molecule, the parasite growth, % of control (lower = inhibition) in assay [7] came out at 61.9%. This molecule registered a growth, % of control in assay [8] of 82%.
On to `COc1ccc(-c2c(-c3ccc(O)cc3O)n[nH]c2C)cc1`, for which the max response in assay [1] was 3.95% (inactive). Also, the remaining parasite growth % (stronger effect = lower value) in assay [2] turned out to be 1.98%. For the same molecule, the activity, percent of control in assay [3] worked out at 5.32%. In assay [4], the remaining proliferation (% of control), lower = more inhibition was 0.491%. Further, the parasite growth, % of DMSO control in assay [5] is 47% [at 57.5 µM]. This molecule also showed a parasite growth remaining, % of DMSO control (lower = more inhibition) in assay [6] of 61.8% [at 57.5 µM]. In assay [7], the parasite growth, % of control (lower = inhibition) turned out to be 45.5% [at 57.5 µM].
For the molecule `CC1(C)CNc2cc(NC(=O)c3cccnc3NCc3ccncc3)ccc21`, the max response in assay [1] is -7.52% (inactive). The remaining parasite growth % (stronger effect = lower value) in assay [2] came out at 70.1%. Besides, the activity, percent of control in assay [3] came to 68.6%. The remaining proliferation (% of control), lower = more inhibition in assay [4] was 5.63%. Besides, the parasite growth, % of DMSO control in assay [5] was determined as 53.8%. Moreover, the parasite growth remaining, % of DMSO control (lower = more inhibition) in assay [6] was determined as 86.3%. For the same molecule, in assay [7], the parasite growth, % of control (lower = inhibition) turned out to be 42.2%. Further, in assay [8], the growth, % of control was found to be 30.1%.
As for `Cc1cc(-c2ccc(CC(=O)Nc3ccc(-c4cccnc4)cc3)cc2)ccn1`, the max response in assay [1] is 17.3% (inactive). Moreover, the remaining parasite growth % (stronger effect = lower value) in assay [2] came to 75%. Besides, the activity, percent of control in assay [3] was 88.9%. For the same molecule, the remaining proliferation (% of control), lower = more inhibition in assay [4] worked out at 6.55%. In addition, the parasite growth, % of DMSO control in assay [5] is 32.3%. In assay [6], this molecule showed a parasite growth remaining, % of DMSO control (lower = more inhibition) of 95.7%. Further, the parasite growth, % of control (lower = inhibition) in assay [7] is 110%. Moreover, the growth, % of control in assay [8] came to 63.6%.
In the case of `Clc1ccc(Nc2nnc(Cc3ccncc3)c3ccccc23)cc1`, the max response in assay [1] was -0.822% (inactive) and -17.1% (inactive). The remaining parasite growth % (stronger effect = lower value) in assay [2] is -0.114%. The activity, percent of control in assay [3] amounted to 2.71%. Further, in assay [4], the remaining proliferation (% of control), lower = more inhibition was 0.459%. The parasite growth, % of DMSO control in assay [5] amounted to 34.2%. For the same molecule, the parasite growth remaining, % of DMSO control (lower = more inhibition) in assay [6] was 84.7%. The parasite growth, % of control (lower = inhibition) in assay [7] worked out at 63.4%. In addition, the growth, % of control in assay [8] was 53.1%.

The values above are taken from PubChem BioAssay (NCATS).
